Results as given in ChEMBL document CHEMBL3988442, “University of Dundee, Small-Polar-MMV Screening Library” (2021).
Several values for one entry are separate records, joined by “and”; a condition that tells them apart may be missing. Identical values can stand only once. Screen size: about 38,000 compounds; about 1,200 (3.2%) showed an effect of 50% or more. The median lay at about -58%. The sample holds strong results, similar compounds and a random draw of the others, so the mix is not that of the screen.

Tested on: Plasmodium falciparum
Experiment: Calibr Malaria Delayed Death Assay SOP
Format: functional, organism-based
Set-up: scale not given: in the data most compounds retested in dose-response had high values
Conditions: concentration 4.99e-06 (unit not given; other assays of the set use mol/L)

Structure (SMILES): O=C(c1cccc(F)c1)N1CC[C@@H]2CN(c3ncccn3)CCO[C@@H]2C1
- Percent Effect: -63.21%

Structure (SMILES): Cn1cc(N2CC3(CCN(Cc4cccnc4)CC3)OCC2=O)cn1.O=C(O)C(F)(F)F.O=C(O)C(F)(F)F
- Percent Effect: -71.74%

Structure (SMILES): Cc1cc(N(C)CCCn2cccn2)nc(N)n1
- Percent Effect: 23.74%

Structure (SMILES): CCOCCC(=O)N1CCN(CC(C)O)CC1 (configuration not stated)
- Percent Effect: -101.9%

Structure (SMILES): CC1(c2ccccc2)CCCN(Cc2cncn2C2CCCC2)C1 (configuration not stated)
- Percent Effect: 90.6%

Structure (SMILES): COc1cccc2ccn(CC(=O)NC(C)C)c12
- Percent Effect: -78.35%

Structure (SMILES): O=C(O)C(F)(F)F.O=C(O)C(F)(F)F.O=C(O)C(F)(F)F.O=C(O)C(F)(F)F.c1ccc(CN2CCC3(CC2)CCN(Cc2cccnc2)C3)nc1
- Percent Effect: 17.02%

Structure (SMILES): Cn1cnc2c(N3CCCC3)nc(C3CCN(CC4CC4)CC3)cc21.O=C(O)C(F)(F)F.O=C(O)C(F)(F)F
- Percent Effect: 68.79%

Structure (SMILES): CN(CCc1ccccn1)C(=O)C(O)c1ccc(Br)cc1 (configuration not stated)
- Percent Effect: -90%

Structure (SMILES): Cl.Cl.Cn1cnc2c(N3CCCC3)nc(C3CCNCC3)cc21
- Percent Effect: -34.14%

Structure (SMILES): O=C(O)C(F)(F)F.O=C(O)C(F)(F)F.c1cncc(OC[C@]23COC[C@H]2CN(C2CCOCC2)C3)c1
- Percent Effect: -14.64%

Structure (SMILES): COCCN1CCC(CNC(=O)C2(c3ccccc3)CCC2)C1 (configuration not stated)
- Percent Effect: -3.533%

Structure (SMILES): COc1ccc(F)c(-c2cc(C)nc(N)n2)c1
- Percent Effect: -22.79%

Structure (SMILES): CCN1CCC(CNC(=O)C2(c3ccc(F)cc3)CC2)C1 (configuration not stated)
- Percent Effect: 28.54%

Structure (SMILES): Cc1cc(C)c(CNC(=O)NCC2Cc3ccccc3O2)c(=O)[nH]1 (configuration not stated)
- Percent Effect: -144.1%

Structure (SMILES): O=C(O)C(F)(F)F.O=C(O)C(F)(F)F.O=C1N(Cc2cccnc2)CCC12CCCN(c1ncccn1)C2 (configuration not stated)
- Percent Effect: -131.5%

Structure (SMILES): CN(C)C(=O)CN1CCOCC2(CCN(c3ncc(F)cn3)CC2)C1.O=C(O)C(F)(F)F
- Percent Effect: -87.82%

Structure (SMILES): Cc1noc(C)c1CN1CC[C@H]2OCC[C@@]2(C(=O)N2CCOCC2)C1.O=C(O)C(F)(F)F
- Percent Effect: -52.8%

Structure (SMILES): CCc1nccn1C1CCCN(C(=O)c2cncn2-c2ccccc2)C1 (configuration not stated)
- Percent Effect (4.99 µM): -131.8% and -127.1%

Structure (SMILES): O=S(=O)(C1CC1)N1CCC2(CCCN(Cc3ccccn3)C2)CC1
- Percent Effect: -27.08%

Structure (SMILES): CCN1CCO[C@@H]2CN(C(=O)NCc3ccccc3)CC[C@@H]2C1
- Percent Effect: -134.2%

Structure (SMILES): Cn1cc(CN2CCC3(CCCN(Cc4ccccn4)C3)CC2)cn1
- Percent Effect: -52.6%

Structure (SMILES): Cc1cnc(N2C[C@H]3CCN(CC4CC4)C[C@@H]3C2)nc1.O=C(O)C(F)(F)F
- Percent Effect: 37.51%

Structure (SMILES): CS(=O)(=O)N1CCC2(CCN(C(=O)c3cccnc3)CC2)C1.O=C(O)C(F)(F)F
- Percent Effect: -35.24%

Structure (SMILES): CSCCC(=O)NCc1cc2n(n1)CCCN(C1CCCCC1)C2
- Percent Effect: -96.84%

Structure (SMILES): COc1ccc(OCCN(C)c2cc(C)nc(N)n2)cc1
- Percent Effect: 62.66%

Structure (SMILES): COc1cccc(CN(C)Cn2nc(C(C)(C)C)ccc2=O)c1
- Percent Effect: -38.19%

Structure (SMILES): CC1(c2ccccc2)CCC(=O)N(CCN2CCOCC2)C1 (configuration not stated)
- Percent Effect: -51.4%

Structure (SMILES): O=C(O)C(F)(F)F.O=C(O)C(F)(F)F.c1cc2nc(C3CCN(CC4CC4)CC3)nn2cc1N1CCCC1
- Percent Effect: -27.34%

Structure (SMILES): COc1ccccc1OCCN(C)c1cc(C)nc(N)n1
- Percent Effect: 69.29%

Structure (SMILES): COc1ncc(CN2CCC3(CCCN(CC4CCCCC4)C3)C2)cn1 (configuration not stated)
- Percent Effect: -65.28%

Structure (SMILES): O=C(O)C(F)(F)F.O=C(O)C(F)(F)F.c1cnc(N2CCC3(CCN(CC4CCOCC4)CC3)C2)nc1
- Percent Effect: -33.73%

Structure (SMILES): CN1CCC(c2cccc(Cc3ccc(C(F)(F)F)cc3)n2)CC1
- Percent Effect: 50.24%

Structure (SMILES): O=C(O)C(F)(F)F.c1cnc(N2CCC3(CCN(CC4CCOC4)CC3)C2)nc1 (configuration not stated)
- Percent Effect: -17.94%

Structure (SMILES): O=C(C1CCCN(Cc2cccnc2)C1)N1CCc2sccc2C1 (configuration not stated)
- Percent Effect: -120.1%

Structure (SMILES): O=S(=O)(c1ccc(F)cc1F)N1CCCCC1c1nnc2n1CCCC2 (configuration not stated)
- Percent Effect: -68.7%

Structure (SMILES): CC(=O)N1CCN(C(=O)NCCc2ccc(Cl)s2)CC1
- Percent Effect: -108.8%

Structure (SMILES): CCCN1CCC(CNC(=O)C2(c3ccccc3)CCC2)C1 (configuration not stated)
- Percent Effect: 65.3%

Structure (SMILES): Cc1cc(NC(=O)CN2CCCCC2Cn2nc(C)nc2C)on1 (configuration not stated)
- Percent Effect: -33.53%

Structure (SMILES): CCCN(CCn1c(=O)oc2ccccc21)CC1CC1
- Percent Effect: 13.79%

Structure (SMILES): COC[C@@]12CCO[C@@H]1CCN(C(=O)Cc1cccc(F)c1)C2
- Percent Effect: -44.15%

Structure (SMILES): Cc1cc2c(c(-c3cncc(C(=O)N4CCCC4)n3)c1)OC(CN)C2 (configuration not stated)
- Percent Effect: 3.853%

Structure (SMILES): Cc1ccc(N2CCC3(CCN(Cc4ccccn4)CC3)CC2)nn1
- Percent Effect: -24.83%

Structure (SMILES): O=C(O)C(F)(F)F.O=C(O)C(F)(F)F.c1cnc(N2CCC3(CCN(CC4CCCC4)CC3)C2)nc1
- Percent Effect: 42.2%

Structure (SMILES): Cc1cc(C)cc(C2(C(=O)NCC3CCN(CC(F)(F)F)C3)CC2)c1 (configuration not stated)
- Percent Effect: -75.87%

Structure (SMILES): CCCNCc1ncc(C)c(OC)c1C
- Percent Effect: -91.87%

Structure (SMILES): CCC(=O)NC(c1ccc(C)cc1)c1cccc(S(C)(=O)=O)c1 (configuration not stated)
- Percent Effect: -119.8%

Structure (SMILES): CCN(CC)C(=O)CSc1nc2c(cnn2CCO)c(=O)[nH]1
- Percent Effect: -60.63%

Structure (SMILES): CCN(Cc1cccc2c1OCO2)C(=O)NC1CC1
- Percent Effect: -37.14%

Structure (SMILES): O=C(CCc1ccco1)N1CCCN(Cc2cscn2)CC1
- Percent Effect: -137.4%

Structure (SMILES): O=C(O)C(F)(F)F.O=C(O)C(F)(F)F.c1cnc(N2CCOCC3(CCCN(CC4CCOCC4)C3)C2)nc1 (configuration not stated)
- Percent Effect: -11.39%

Structure (SMILES): O=C(O)C(F)(F)F.c1cnc(N2C[C@H]3CCN(CC4CC4)C[C@H]3C2)cn1
- Percent Effect: 16.16%

Structure (SMILES): COCCN1CCCC12CCN(Cc1cncn1C)CC2.O=C(O)C(F)(F)F.O=C(O)C(F)(F)F
- Percent Effect: -15.64%

Structure (SMILES): Cc1nc(CC(=O)N2CCCC(n3ccnc3C(C)C)C2)cs1 (configuration not stated)
- Percent Effect: -131%

Structure (SMILES): CN1CCC(c2cccc(Cc3ccccc3)n2)CC1
- Percent Effect: -0.8146%

Structure (SMILES): Cc1cnc(NC(=O)C(C)Oc2ccc3c(c2)OCO3)s1 (configuration not stated)
- Percent Effect: -125.5%

Structure (SMILES): O=C(Cc1ccccc1)C1CCCN(Cc2cncn2C2CCCC2)C1 (configuration not stated)
- Percent Effect: 56.54%

Structure (SMILES): CC(=O)N1CCN(C(=O)Nc2ccc(Cl)cc2)[C@H]2CS(=O)(=O)C[C@H]21
- Percent Effect: -18.79%

Structure (SMILES): COc1ccc(OCCN(C)CCCn2cnc3c(N)ncnc32)cc1
- Percent Effect: -97.62%

Structure (SMILES): CS(=O)(=O)c1cncnc1C1CCCNC1.Cl (configuration not stated)
- Percent Effect: -139%

Structure (SMILES): O=C(O)C(F)(F)F.O=C(O)C(F)(F)F.c1cnc(N2CCCC3(CCN(CC4CC4)C3)C2)nc1 (configuration not stated)
- Percent Effect: 59.09%

Structure (SMILES): O=C(O)C(F)(F)F.O=C(O)C(F)(F)F.c1ccc(CN2CCC3(CC2)CCN(c2ccccn2)C3)nc1
- Percent Effect: -1.583%

Structure (SMILES): CC(NC(=O)C1CN(c2ncnc3c2nnn3C)C1)c1ccccc1 (configuration not stated)
- Percent Effect: -135.3%

Structure (SMILES): O=C(O)C(F)(F)F.O=C(O)C(F)(F)F.c1ccc(CN2CCCC3(CCN(CC4CCCO4)CC3)C2)nc1 (configuration not stated)
- Percent Effect: 10.98%

Structure (SMILES): Cc1cccc(N2CCC3(CCN(Cc4ccccn4)CC3)CC2)n1.O=C(O)C(F)(F)F.O=C(O)C(F)(F)F
- Percent Effect: 62.64%

Structure (SMILES): O=C(O)C(F)(F)F.c1cnc(N2CCCC3(CCN(CC4CCC4)C3)C2)nc1 (configuration not stated)
- Percent Effect: 51.49%

Structure (SMILES): CC1(c2ccccc2)CCCN(C(=O)c2ccn3nnnc3c2)C1 (configuration not stated)
- Percent Effect: -91.8%

Structure (SMILES): Cc1cnc(N2C[C@H]3CCN(CC4CC4)C[C@H]3C2)nc1.O=C(O)C(F)(F)F
- Percent Effect: 63.65%

Structure (SMILES): CC1(c2ccccc2)CCCN(Cc2cncn2C2CC2)C1 (configuration not stated)
- Percent Effect: 67%

Structure (SMILES): O=C(C1CCCN(Cc2ccccc2)C1)N1CCc2sccc2C1 (configuration not stated)
- Percent Effect: 11.44%

Structure (SMILES): O=C(CCCc1ccc(Cl)cc1)N1CCC(c2nnc[nH]2)CC1
- Percent Effect: -167.6%

Structure (SMILES): Cc1ccc(-c2nc(CCNC(=O)C3CC(=O)N(C)C3)cs2)cc1 (configuration not stated)
- Percent Effect: -66.89%

Structure (SMILES): CC(C)Cc1noc(C2CCCN(C(=O)CCc3cnn(C)c3)C2)n1 (configuration not stated)
- Percent Effect: -27.67%

Structure (SMILES): O=C(O)C(F)(F)F.O=C(O)C(F)(F)F.O=C(O)C(F)(F)F.c1ccc(CN2CCC3(CC2)CCN(Cc2cccs2)C3)nc1
- Percent Effect: 53.66%

Structure (SMILES): Cc1nc(-c2cccc(C(=O)O)c2)c[nH]1
- Percent Effect: -344.9%

Structure (SMILES): O=S(=O)(NCC(O)c1ccc2c(c1)CCO2)c1ccccc1F (configuration not stated)
- Percent Effect: -109.3%

Structure (SMILES): COCCn1cncc1CN1CCCC(C)(c2ccccc2)C1 (configuration not stated)
- Percent Effect: 61.23%

Structure (SMILES): Fc1ccc(Cc2cccc(C3CCN(C4CCOCC4)CC3)n2)cc1
- Percent Effect: 38.56%

Structure (SMILES): Cc1ccc(N(CCC#N)C(=O)CCc2cscn2)cc1C
- Percent Effect: -62.62%

Structure (SMILES): O=C(O)C(F)(F)F.c1cnc(N2CCCC3(COCCN(CC4CC4)C3)C2)nc1 (configuration not stated)
- Percent Effect: 37.44%

Structure (SMILES): O=C(O)C(F)(F)F.c1cnc(N2CCC3(CN(CC4CCOC4)C3)C2)nc1 (configuration not stated)
- Percent Effect: -18.8%

Structure (SMILES): Cc1cc2c(c(-c3c[nH]c(C)n3)c1)OC(CN)C2 (configuration not stated)
- Percent Effect: 79.27%

Structure (SMILES): CC(=O)c1cccc(-c2c[nH]c(C)n2)c1
- Percent Effect: -59.83%

Structure (SMILES): Cc1cc(N(C)CC2COc3ccccc3O2)nc(N)n1 (configuration not stated)
- Percent Effect: 46.69%

Structure (SMILES): Cc1ccc(C(=O)N2C[C@@H]3CCCO[C@@H]3[C@H](N(C)Cc3ccco3)C2)o1.O=C(O)C(F)(F)F
- Percent Effect: -32.67%

Structure (SMILES): O=C(Cn1nc(N2CCOCC2)ccc1=O)Nc1nccs1
- Percent Effect: -91.76%

Structure (SMILES): COc1cc(N2C[C@@H]3COC[C@@H](Cc4nc(C)no4)[C@@H]3C2)ncn1
- Percent Effect: -87.35%

Structure (SMILES): O=C(O)C(F)(F)F.c1cnc(N2CCCC3(CCN(CC4CCOC4)CC3)C2)nc1 (configuration not stated)
- Percent Effect: 55.15%

Structure (SMILES): COCCn1cncc1CN1CCC(C(C)=O)(c2ccccc2)CC1
- Percent Effect: -24.83%

Structure (SMILES): CCNC(=O)c1c2c(N3CCN(C)CC3)ncnc2n2ccccc12
- Percent Effect: -74.14%

Structure (SMILES): CCCN1CCC(CNC(=O)C2(c3cccc(C)c3)CC2)C1 (configuration not stated)
- Percent Effect: -64.24%

Structure (SMILES): Cn1ncnc1CNC(=O)N(CCCO)C1CCc2ccccc21 (configuration not stated)
- Percent Effect: -16.9%
